For 39 molecules, growth results are on record in PubChem BioAssay (NCI).

“And” between values parts separate entries of the source, which are not always exact repeats. Identical values can stand only once. About 83,000 compounds went through this panel and 20% of them were active in at least one assay; those are over-represented in the sample as a whole.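 Method: cells in 96-well plates; compound added at one concentration; 48 h incubation; percent growth measured; values under 10 scored active.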 Unmarked numbers belong to inactive results. The source made the active and inactive calls.

One assay has as its system HS 578T breast. The assay is described as follows: NCI-60 one-dose screen, 48 h (100 = growth as untreated, 0 = no growth, -100 = all killed). Particulars: 4.75 µM. How it is done: Growth inhibition of the HS 578T human tumor cell line is measured as a screen for anti-cancer activity. Cells are grown in 96 well plates and exposed to the test compound for 48 hours. Compounds are tested at a single concentration, which is 10^-5 M for most compounds. The reported endpoint is percent growth (GI% or GIPRCNT), where numbers from 0 - 100% represent growth inhibition, and numbers from -100% - 0 represent cell death. For example, a value of 40 represents 60% growth inhibition. A value of 0 means no net growth occurred over the course of the experiment. A value of -40 indicates 40% of cells at the beginning of the experiment died by the end of the experiment. A value of -100 means all cells are dead at the end of the experiment.
NCI-60 Human Tumor Cell Lines Screen was performed using the standard one-dose NCI protocol, which is described in more detail at https://dtp.cancer.gov/discovery_development/nci-60/default.htm.
Compounds with GIPRCNT values below 10 were considered active. Activity score was based on GIPRCNT using the following formula: […]
Score is 0 for GIPRCNT values of 100 or above, 50 for GIPRCNT values of 0, and 100 for GIPRCNT values of -100.
Turning to `CC(=O)OCC1OC([S-])C(OC(C)=O)C(OC(C)=O)C1OC(C)=O.[Au+].c1ccc(CN2[CH-]N(Cc3ccccc3)C(c3ccccc3)=C2c2ccccc2)cc1`, the growth was 10%.

Still in this assay, the particulars now being: 10 µM.
`CC(=O)OCC1OC([S-])C(OC(C)=O)C(OC(C)=O)C1OC(C)=O.[Au+].c1ccc(CN2[CH-]N(Cc3ccccc3)C(c3ccccc3)=C2c2ccccc2)cc1`: the growth is 28.5%.

The same assay, now with this note: 10 µM unless noted.
`C=CC[PH+](c1ccccc1)c1ccccc1.C=CC[PH+](c1ccccc1)c1ccccc1.[Pt+2].[S-]c1ncccn1.[S-]c1ncccn1`: the growth is 61.6%. On the same count and under the same terms, for `C=CC1CN2CCC1CC2C(O)c1ccnc2ccccc12` (stereo not given) the value was 117%; for `CC(C)COC(=O)Cc1ccccc1`, 102%. On the same count and under the same terms, for `O=C1c2ccccc2C(=O)N1N1CC1c1ccccc1` (stereo not given) the value was 112%; for `O=[N+]([O-])c1ccc(P(=O)(O)O)cc1`, 108%; for `COc1ccc(N)cc1OC`, 116%.

Take `CCC(=O)C(CC(C)[N+](C)(C)C)(c1ccccc1)c1ccccc1` (stereo not given): the growth is 107%.

`COc1ccc2c(c1)c(-c1nc(-c3c[nH]c4ncccc34)cs1)cn2CCCCN1CCOCC1`: the growth is 44.8%. On the same count and under the same terms, for `COC(=O)C12C3C4C1C1C2C3C41NC(=O)c1csc([C@@H](C[C@H](C(C)C)N(C)C(=O)[C@@H](NC(=O)[C@H]2CCCCN2C)C2CC2)OC(C)=O)n1` (stereo not given in full) the value was 28.1%; for `O=S1(=O)OCCO1`, 95.1%; for `O=C(O)c1ccc(=O)[nH]c1`, 98.5% and 102%. In the case of `COc1cc(/C=C\[N+](=O)[O-])ccc1OCc1ccccc1`, the growth was 42.9%. Still for that read-out and setting: for `CC[C@H](C)[C@H](NC(=O)CN(C)C)C(=O)N(C)[C@H](C[C@@H](OC(C)=O)c1nc(C(=O)NC23C4C5C2C2C3C4C52C(=O)OC)cs1)C(C)C` (stereo not given in full) the value was 19.8%; for `CC(C)c1cccc(C(C)C)c1O`, 105% and 94.9%. On to `OCCNC1CCCCC1`, for which the growth is 108%. As to `C[C@]12C[C@H](c3ccoc3)OC(=O)[C@H]1CC[C@@]1(C)[C@@H]2[C@H]2C=C[C@]1(O)C(=O)O2`, the growth is 107%.

In the case of `C/C=C(/C)C(=O)O[C@H]1CC[C@@]2(C)[C@@H]3CC[C@H]4[C@]5(O)C[C@H](O)[C@@]6(O)[C@@H](CN7C[C@@H](C)CC[C@H]7[C@@]6(C)O)[C@]5(O)C[C@@]42O[C@@]13O`, the growth was 116%. Turning to `C#COc1cccc(Nc2ncnc3cc(NC(=O)CF)ccc23)c1`, the growth is 44.2% [6.25 µM]. Turning to `Oc1cc(Cl)ccc1Oc1ccc(Cl)cc1Cl`, the growth is -18.1% (active).

Turning to `CO/N=C1\CC[C@]2(C)[C@H]3CC[C@]4(C)C(=O)CC[C@H]4[C@@H]3C[C@@H]3SC(N)=N[C@@]32C1`, the growth is 102%. Still for that read-out and setting: for `CCC1(NC(=O)c2cc(F)c(F)c(F)c2F)C(=O)NC(=O)N(C(C)C)C1=O` (stereo not given) the value was 28.3%; for `O=C1NC(=O)C(=C/C=C/c2ccccc2)C(=O)N1`, 39.4%; for `C#Cc1cccc(Nc2nc(Cl)nc3cc(NC(=O)CF)ccc23)c1`, 84.3%. For the molecule `C[Se]/C=C1/C(=O)N(c2c(Cl)cccc2Cl)c2ccccc21`, the growth was 13%.

On to `CCCC[C@H]1C(=O)O[C@H](C)[C@H](NC(=O)c2cccc(NC=O)c2O)C(=O)O[C@@H](C)[C@@H]1OC(=O)CC(C)C`, for which the growth was -18.5% (active). The same measure, in the same setting: for `CCC(Br)(CC)C(=O)NC(N)=O` the value was 106%; for `O=C(O)CNCP(=O)(O)O`, 121%.

Regarding `Cc1cc(N(CCCl)CCCl)ccc1/C=N\NC(=O)c1cccnc1`, the growth was 98.3% and 103%. On the same count and under the same terms, the value for `ClCc1ccc(Cl)c(Cl)c1` was 103%. On the same count and under the same terms, the value for `CCN1C(=O)NC(=O)C(C)(N2C(=O)c3c(F)c(F)c(F)c(F)c3C2=O)C1=O` (stereo not given) was 12.1%; that for `O=c1[nH]c(=O)n(Cl)c(=O)n1Cl` was 106% and 99.9%. With `CC[C@H](C)[C@H](NC(=O)c1ncccn1)C(=O)N(C)[C@H](C[C@@H](OC(C)=O)c1nc(C(=O)N[C@@H](Cc2ccccc2)C[C@H](C)C(=O)OC)cs1)C(C)C`, the growth is 18.3%. On the same count and under the same terms, the value for `CCOC(=O)c1cncn1C(C)c1ccccc1` (stereo not given) was 97.2%; that for `CCCC(C)SP(=S)(SC(C)CCC)SC(C)CCC` (stereo not given) was 108%. On to `Cc1ccc(C(=O)O[C@H](C(=O)O)[C@H](OC(=O)c2ccc(C)cc2)C(=O)O)cc1`, for which the growth was 128%. On the same count and under the same terms, for `CC[C@H](C)[C@H]1O[C@]2(C=C[C@@H]1C)C[C@@H]1C[C@@H](C/C=C(\C)[C@@H](O[C@H]3C[C@H](OC)[C@@H](O[C@H]4C[C@H](OC)[C@@H](NC)[C@H](C)O4)[C@H](C)O3)[C@@H](C)/C=C/C=C3\CO[C@@H]4[C@H](O)C(C)=C[C@@H](C(=O)O1)[C@]34O)O2` the value was -42.9% (active); for `CN(C)c1ccc(N)cc1`, 100% and 54.5%; for `CC/C(=C(\c1ccc(OCCN2CCOCC2)cc1)c1ccc(OC(=O)Cc2ccccc2)cc1)c1ccc(Cl)cc1`, 96.6%.
